Experiment [1] concerns the target Retinoic acid receptor RXR-alpha (Homo sapiens) (UniProt P19793). Put plainly: qHTS assay to identify small molecule agonists of the RXR signaling pathway (AID 1159527; calls by dose curve; further: nearly all actives have a fitted effect of over 35% in size). In short, it runs like this: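 Agonist-mode beta-lactamase reporter assay: HEK 293T RXR-alpha-UAS-bla cells treated 16 hr at 37 C with compounds, 9-cis retinoic acid as positive control. LiveBLAzer FRET substrate, 405 nm excitation, 460/530 nm emission.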
For orientation: qHTS replaces the single test concentration by a dilution series.

Experiment [2] can be described thus: qHTS assay to identify small molecule agonists of the RXR signaling pathway - cell viability counter screen (AID 1159529). Further: nearly all actives have a fitted effect of over 50% in size. The procedure, abridged:
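CellTiter-Glo luminescence gave viability in the wells also read for beta-lactamase. Cells (RXR-alpha-UAS-bla HEK 293T, 2% charcoal-stripped FBS medium) had 5 hr plating, then 16 hr compound exposure at 37 C; tetraoctyl ammonium bromide served as positive control.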

Experiment [3] can be described thus: qHTS assay to identify small molecule antagonists of the retinoic acid receptor (RAR) signaling pathway (AID 1159552; further: nearly all actives have a fitted effect of over 50% in size). In short, it runs like this: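 Luminescent RARE reporter read-out in C3RL4 cells: 6 hr co-treatment at 37 C of test compounds with retinol at 1 uM final. Cells plated overnight beforehand; luciferase reagent incubated 30 min at room temperature before reading.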

A short description of experiment [4]: qHTS assay to identify small molecule agonists of the retinoic acid receptor (RAR) signaling pathway (AID 1159553). The settings on record: C3RL4 RARE luciferase reporter, agonist, 6 h; activation: at 73.3 µM (top of the series). In short, it runs like this: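 Seed C3RL4 reporter cells at 1,000 per well and incubate overnight at 37 C. Add compounds in DMSO, incubate 6 hr. Add luciferase reagent, wait 30 min at room temperature, read luminescence.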

A short description of experiment [5]: qHTS assay to identify small molecule agonists of the constitutive androstane receptor (CAR) signaling pathway - cell viability counter screen (AID 1224836). Further: nearly all actives have a fitted effect of over 45% in size. The procedure, abridged:
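Cell viability multiplexed with the CAR agonist screen: CellTiter-Fluor fluorescence after 23 hr at 37 C. HepG2-CYP2B6-hCAR cells got compounds at 15 concentrations with PK11195 at 0.75 uM final.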

Experiment [6] is described as follows: qHTS assay to identify small molecule antagonists of the constitutive androstane receptor (CAR) signaling pathway - cell viability counter screen (AID 1224837). Further: nearly all actives have a fitted effect of over 45% in size. In short, it runs like this: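 Viability was measured with CellTiter-Fluor in a HepG2 line carrying stably transfected hCAR and a CYP2B6-2.2kb construct. Cells were exposed for 23 hr at 37 C to 15 compound concentrations with 50 nM CITCO as agonist.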

For experiment [7], the target named is Nuclear receptor subfamily 1 group I member 3 (Homo sapiens) (UniProt Q14994). As to the kind of experiment: qHTS assay to identify small molecule antagonists of the constitutive androstane receptor (CAR) signaling pathway (AID 1224838).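 Further: HepG2 cells stably expressing hCAR with CYP2B6 luciferase reporter stimulated by CITCO; nearly all actives have a fitted effect of over 40% in size.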 The procedure, abridged:
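Antagonist mode used CITCO at a final 50 nM to activate CAR in human hepatoma HepG2 cells carrying stable hCAR and a 2.2 kb CYP2B6 promoter-luciferase construct. Compounds were tested at 15 concentrations over 24 h, with luminescence as the end point.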

For experiment [8] the target is unchanged. Put plainly: qHTS assay to identify small molecule agonists of the constitutive androstane receptor (CAR) signaling pathway (AID 1224839). Further: nearly all actives have a fitted effect of over 15% in size. In short, it runs like this:
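Luminescent ONE-Glo read-out after 24 hr, 37 C exposure of double-stable HepG2-CYP2B6-hCAR reporter cells to a 15-point compound series, in the presence of 0.75 uM PK11195 (final).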

A short description of experiment [9]: qHTS assay to identify small molecule antagonists of the estrogen related receptor signaling pathway with the pleiotropic PPARgamma coactivator (PGC) from Tox21 10K library - cell viability counter screen (AID 1224840; active means well fitted cell-killing curve with a large enough effect in the repeat runs, not every such curve was filed as active; further: nearly all actives have a fitted effect of over 40% in size). In short, it runs like this: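 Multiplexed viability counter screen in the PGC/ERR cell line: cells treated with DMSO-dissolved compounds for 17.5 hours at 37 C, then viability measured as CellTiter-Fluor fluorescence.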

A short description of experiment [10]: qHTS assay to identify small molecule antagonists of the estrogen related receptor signaling pathway with the pleiotropic PPARgamma coactivator (PGC) from Tox21 10K library (AID 1224841; call rule not given here; further: actives are mostly falling curves and most rising ones were filed inactive; nearly all actives have a fitted effect of over 50% in size). The procedure, abridged: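 Steps: plate 2,000 PGC/ERR cells per well; incubate 6 h at 37 C with 5% CO2; transfer compounds from DMSO stocks by pin tool; incubate 18 h at 37 C; add One-Glo; measure luminescence 30 min later.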

Experiment [11] can be described thus: qHTS assay to identify small molecule agonists of the estrogen related receptor signaling pathway with the pleiotropic PPARgamma coactivator (PGC) from Tox21 10K library (AID 1224842). Further: nearly all actives have a fitted effect of over 15% in size. The procedure, abridged: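 Luminescence from One-Glo (30 min, room temperature) measured after PGC/ERR cells had 18 h at 37 C with pinned compound (23 nL in DMSO). Cells had been seeded at 2,000 per well and pre-incubated 6 h.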

For experiment [12], the target named is Thyrotropin receptor (Homo sapiens) (UniProt P16473). As to the kind of experiment: qHTS assay to identify small molecule agonists of the thyroid stimulating hormone receptor (TSHR) signaling pathway (AID 1224843; calls by dose curve; further: nearly all actives have a fitted effect of over 45% in size). The procedure, abridged:
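A cell-based cAMP HTRF format was run in TSHR-transfected HEK293 cells, 800 per well. Treatment: 30 min, room temperature. Detection: 1 h with labelled cAMP and anti-cAMP cryptate. Concentration-response over 15 points, three replicates.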

The nature of experiment [13]: qHTS assay to identify small molecule agonists of the hypoxia (HIF-1) signaling pathway - cell viability counter screen (AID 1224844; calls by dose curve; further: nearly all actives have a fitted effect of over 50% in size). In short, it runs like this: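 Cytotoxicity was measured in parallel with the HRE-driven beta-lactamase readout: after 17 hrs of compound exposure at 37C, HRE-bla ME-180 cells received CellTiter-Glo and luminescence was recorded 30 min later.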

The nature of experiment [14]: qHTS assay to identify small molecule agonists of H2AX (AID 1224845; active means well fitted activation curve with a large enough effect in the signal ratio in the repeat runs, not every such curve was filed as active; the % refers to the signal ratio). The procedure, abridged: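 Phospho-H2AX Ser139 measured by HTRF (ex 320 nm; em 665 and 620 nm) after 24 hr antibody incubation. Compounds, 15 concentrations, 0.76% DMSO, were applied to CHO-K1 cells for 3hr at 37C before lysis.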
A short description of experiment [15]: qHTS assay to identify small molecule agonists of the hypoxia (HIF-1) signaling pathway (AID 1224846; active means well fitted activation curve with a large enough effect in the signal ratio in the repeat runs, not every such curve was filed as active; the % refers to the signal ratio). In short, it runs like this:
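Compounds from the Tox21 10K library, dissolved in DMSO, are tested for induction of a hypoxia response element–controlled beta-lactamase reporter in ME-180 cells. Exposure lasts 17 hrs at 37C after a 5 hr settling period, followed by CCF4-AM FRET substrate.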

The nature of experiment [16]: qHTS assay to identify small molecule agonists of H2AX - cell viability counter screen (AID 1224847; calls by dose curve;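 further: wild-type CHO-K1 cells; top concentration of the series differs between compounds; nearly all actives have a fitted effect of over 30% in size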). In short, it runs like this:
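Counter-screen for viability: CellTiter-Glo ATP luminescence read after 3 h compound treatment (15-point titration, 0.76% DMSO final) of CHO-K1 cells at 37C, with 30 min room-temperature reagent incubation.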

Experiment [17] can be described thus: qHTS assay to identify small molecule antagonists of the estrogen related receptor (ERR) signaling pathway from Tox21 library (AID 1224848). Further: nearly all actives have a fitted effect of over 50% in size. Further: potency means the concentration at half of the fitted maximal effect. In short, it runs like this:
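ERR cell line, 2,000 cells/well. 6 h settle, then compound (DMSO) added; 18 h at 37 C; ONE-Glo luminescence after 30 min RT.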

Experiment [18] in a line: qHTS assay to identify small molecule antagonists of the retinoid acid receptor (RAR) signaling pathway - cell viability counter screen (AID 1159551). Further: nearly all actives have a fitted effect of over 35% in size. The procedure, abridged:
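Cells (C3RL4) are plated, incubated overnight, dosed with compound in DMSO, then given retinol at 1 uM final. After 6 h at 37 C, CellTiter-Glo is added and luminescence read following 30 min at room temperature.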

Experiment [19] in a line: qHTS assay to identify small molecule antagonists of the estrogen related receptor (ERR) signaling pathway from Tox21 library - cell viability counter screen (AID 1224834). Further: nearly all actives have a fitted effect of over 30% in size. In short, it runs like this:
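ERR cells, 2,000/well; 6 h settle at 37 C/5% CO2; pin-tool compound transfer in DMSO; 17.5 h at 37 C; CellTiter-Fluor, 30 min; fluorescence intensity.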

For experiment [20], the target named is Luciferin 4-monooxygenase (Photinus pyralis) (UniProt P08659). Put plainly: qHTS assay to identify small molecule inhibitors of firefly luciferase (AID 1224835). Further: nearly all actives have a fitted effect of over 25% in size. In short, it runs like this:
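Inhibition of purified Photinus luciferase is measured by luminescence. Substrate levels (D-luciferin, ATP) sit at their KM values. Each compound is tested in a concentration series.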

Structures are written as SMILES. Inconclusive results are not listed. Values without a mark were called inactive. The source made the active and inactive calls. Unless noted, the call rests on the fitted dose curve; in most records, active means well fitted curve in the direction sought with a large enough effect in the repeat runs; inconclusive means weak or mixed curves; inactive means no such curve, though single readings can be large; an effect the other way counts as inactive or inconclusive.
On the % scale 0 is the no-effect control and ±100 the full control effect.

Chain of Luciferin 4-monooxygenase (Photinus pyralis) (P08659 whole entry, looked up): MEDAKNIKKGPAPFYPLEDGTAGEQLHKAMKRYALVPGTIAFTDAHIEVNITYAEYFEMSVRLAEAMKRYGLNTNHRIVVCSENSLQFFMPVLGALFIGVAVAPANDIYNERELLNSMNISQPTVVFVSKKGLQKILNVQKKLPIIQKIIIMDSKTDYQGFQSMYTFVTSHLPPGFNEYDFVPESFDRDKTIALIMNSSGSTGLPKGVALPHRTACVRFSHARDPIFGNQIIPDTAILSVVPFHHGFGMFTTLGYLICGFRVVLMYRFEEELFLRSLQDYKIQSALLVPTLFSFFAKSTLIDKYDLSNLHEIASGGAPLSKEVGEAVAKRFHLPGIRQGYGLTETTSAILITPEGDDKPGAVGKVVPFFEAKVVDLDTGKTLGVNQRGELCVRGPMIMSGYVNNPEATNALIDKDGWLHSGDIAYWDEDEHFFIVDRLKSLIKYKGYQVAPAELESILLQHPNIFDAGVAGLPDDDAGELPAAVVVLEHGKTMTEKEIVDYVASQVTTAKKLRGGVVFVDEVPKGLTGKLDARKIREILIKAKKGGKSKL
Chain of Thyrotropin receptor (Homo sapiens) (P16473 whole entry, looked up): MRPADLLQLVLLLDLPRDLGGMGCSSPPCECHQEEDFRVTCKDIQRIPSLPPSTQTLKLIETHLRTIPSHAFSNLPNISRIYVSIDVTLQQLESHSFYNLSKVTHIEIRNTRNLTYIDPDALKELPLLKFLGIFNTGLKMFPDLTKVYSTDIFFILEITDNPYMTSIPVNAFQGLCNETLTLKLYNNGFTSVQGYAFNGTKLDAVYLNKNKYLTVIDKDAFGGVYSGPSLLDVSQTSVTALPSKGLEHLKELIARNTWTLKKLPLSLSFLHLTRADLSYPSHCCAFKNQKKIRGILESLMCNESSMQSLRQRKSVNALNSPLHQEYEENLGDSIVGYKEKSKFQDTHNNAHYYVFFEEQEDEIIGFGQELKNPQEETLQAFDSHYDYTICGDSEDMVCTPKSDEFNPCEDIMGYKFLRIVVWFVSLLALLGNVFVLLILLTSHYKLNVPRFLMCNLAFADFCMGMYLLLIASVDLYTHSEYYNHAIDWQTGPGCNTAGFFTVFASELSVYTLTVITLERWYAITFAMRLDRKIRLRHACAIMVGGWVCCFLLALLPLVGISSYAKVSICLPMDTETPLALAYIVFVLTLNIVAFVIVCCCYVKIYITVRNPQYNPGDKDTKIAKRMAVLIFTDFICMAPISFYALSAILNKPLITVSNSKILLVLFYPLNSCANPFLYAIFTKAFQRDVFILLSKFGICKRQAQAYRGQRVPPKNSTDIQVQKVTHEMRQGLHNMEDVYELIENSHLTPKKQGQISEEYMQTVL
Chain of Retinoic acid receptor RXR-alpha (Homo sapiens) (P19793 whole entry, looked up): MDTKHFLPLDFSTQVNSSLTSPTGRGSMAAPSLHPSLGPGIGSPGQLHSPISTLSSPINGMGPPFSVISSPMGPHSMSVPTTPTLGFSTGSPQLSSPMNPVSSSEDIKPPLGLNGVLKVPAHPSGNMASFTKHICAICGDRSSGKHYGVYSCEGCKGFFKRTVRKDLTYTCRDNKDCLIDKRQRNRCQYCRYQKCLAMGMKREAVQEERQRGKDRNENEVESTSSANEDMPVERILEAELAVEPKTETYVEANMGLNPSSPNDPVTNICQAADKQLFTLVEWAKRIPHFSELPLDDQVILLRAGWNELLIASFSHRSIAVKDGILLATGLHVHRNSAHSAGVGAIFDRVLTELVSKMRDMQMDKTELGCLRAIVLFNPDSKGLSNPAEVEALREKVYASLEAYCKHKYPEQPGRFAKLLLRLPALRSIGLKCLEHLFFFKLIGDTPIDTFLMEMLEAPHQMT
Chain of Nuclear receptor subfamily 1 group I member 3 (Homo sapiens) (Q14994 whole entry, looked up): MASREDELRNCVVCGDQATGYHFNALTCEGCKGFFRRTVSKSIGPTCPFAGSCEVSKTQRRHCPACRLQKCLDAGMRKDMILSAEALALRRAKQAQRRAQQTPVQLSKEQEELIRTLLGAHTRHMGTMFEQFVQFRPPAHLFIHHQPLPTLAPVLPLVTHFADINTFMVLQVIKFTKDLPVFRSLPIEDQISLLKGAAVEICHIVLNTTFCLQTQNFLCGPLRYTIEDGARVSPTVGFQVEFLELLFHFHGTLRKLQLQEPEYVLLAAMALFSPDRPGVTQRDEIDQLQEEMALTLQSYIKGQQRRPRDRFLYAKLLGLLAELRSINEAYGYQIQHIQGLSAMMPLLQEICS

With `CCCCCCCCCOCC1CO1` (configuration not stated), the Potency entry in experiment [1], in experiment [3], in [4], in [6], in experiment [7] and in experiment [8] was “inactive” each time. The Potency result in [10], in experiment [16] and in experiment [17] was “inactive” each time. The compound was classed as inactive in [2], in experiment [5], in experiment [9], in experiment [11], in experiment [12] and in experiment [13]. The outcome in experiment [14] and in [15] was inactive.
As to `CC(=O)Nc1ccc(C)cc1`, the Potency result in [1], in [4], in experiment [19], in [6], in [10] and in [16] was “inactive” throughout. For the same compound, the Potency entry in experiment [17] is “inactive”. For the same compound, the result in experiment [2], in experiment [18], in [9], in [11], in experiment [13] and in [14] was inactive. In experiment [15], the compound was called inactive.
As to `CC(=O)OC(C)c1ccccc1` (configuration not stated), the Potency result in [1], in [3], in [4], in experiment [19], in experiment [20] and in experiment [6] was “inactive” throughout. The Potency entry in [7], in experiment [8] and in experiment [16] was “inactive” throughout. Besides, the call in experiment [2], in [5], in [9], in experiment [13], in experiment [14] and in experiment [15] was inactive.
In the case of `C[CH2][Ge]([Cl])([CH2]C)[CH2]C`, the Potency entry in [1], in [4], in experiment [20], in [6], in experiment [16] and in [17] was “inactive” throughout. Besides, the compound was called inactive in [2], in [18], in experiment [5], in experiment [9], in experiment [11] and in experiment [12]. Moreover, the call in experiment [13], in [14] and in experiment [15] was inactive.
On to `CCCCCCCCCCCCC`, for which the Potency entry in experiment [1], in [3], in experiment [4], in experiment [19], in experiment [6] and in experiment [16] was “inactive” throughout. Moreover, the outcome in [2], in [5], in experiment [12], in experiment [13], in experiment [14] and in experiment [15] was inactive.
Take `Nc1ccc(/C=C/c2ccc(N)cc2S(=O)(=O)O)c(S(=O)(=O)O)c1`: the activation was 6.35% [at 0.29 µM] in experiment [1], -0.705% [at 0.756 µM] in experiment [4] and -0.978% [at 0.291 µM] in experiment [15]. Also, the activity change, negative = cytotoxicity in [2] was 1.24% [at 0.29 µM]; in [6], 10.1% [at 0.349 µM]; in [13] it was -0.74% [at 0.29 µM]; in [16], 3.7% [at 0.582 µM]. The values for the activity, negative = inhibition in experiment [3], in experiment [7] and in experiment [17] were 3.51% [at 0.349 µM], -20.1% [at 0.349 µM] and 4.28% [at 0.349 µM], respectively. Moreover, the viability change, negative = cytotoxic was 2.37% [at 0.349 µM] in experiment [19] and 6.71% [at 0.349 µM] in experiment [5]. Also, the activity change, negative = inhibition in experiment [20] was 0.257% [at 0.435 µM]. For the same compound, the activation (H2AX phosphorylation) in [14] is -0.0976% [at 0.582 µM].
With `C=CCOc1c(Br)cc(C(C)(C)c2cc(Br)c(OCC=C)c(Br)c2)cc1Br`, the Potency entry in [1], in experiment [3], in [4], in [19], in experiment [20] and in experiment [6] was “inactive” each time. For the same compound, the outcome in experiment [2], in experiment [5], in [9], in [11], in experiment [12] and in experiment [13] was inactive. Moreover, the outcome in [14] and in [15] was inactive. Further, the Potency in experiment [17] was 29.9 µM (active).

(Values after PubChem BioAssay (Tox21).)
